Compounds without any hit were thinned out: in the full panel of roughly 79,000, 15% have a hit. Cut-off read from the data, not from the text of the source: active = growth inhibition above about 70%; inactive = the rest.
Assays:
[1] = NCI Yeast Anticancer Drug Screen. Data for the rad50 strain (AID 155);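 note: 0% = growth of vehicle-only cultures of the same strain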; details: S. cerevisiae rad50 strain growth inhibition; at 50.0 µM; active compounds read high
Method in brief: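 Growth of the mutant yeast was measured after compound exposure and referenced to vehicle-treated cultures.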

[2] = NCI Yeast Anticancer Drug Screen. Data for the mec2-1 strain (AID 157); details: S. cerevisiae mec2-1 strain, at 50.0 µM, active compounds read high
Method in brief: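 Each compound was tested on mec2-1 yeast, a strain altered in DNA damage repair or cell cycle control. Growth inhibition is reported relative to vehicle.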

[3] = NCI Yeast Anticancer Drug Screen. Data for the sgs1 mgt1 strain (AID 161);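 note: 0% = growth of cultures given vehicle only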; details: S. cerevisiae sgs1 mgt1 strain, at 50.0 µM, active compounds read high
Method in brief: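 Mutant yeast exposed to compound; growth scored against vehicle-only wells.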

[4] = NCI Yeast Anticancer Drug Screen. Data for the cln2 rad14 strain (AID 165);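 note: 0% = growth equal to vehicle treated cultures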; details: S. cerevisiae cln2 rad14 strain, at 50.0 µM, active compounds read high
Method in brief: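 Test compounds were added to cln2 rad14 yeast cultures; inhibition of growth was then determined by comparison with vehicle treatment.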

[5] = NCI Yeast Anticancer Drug Screen. Data for the bub3 strain (AID 167); details: S. cerevisiae bub3 mutant strain, at 50.0 µM, active compounds read high
Method in brief: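 Whole-cell yeast assay. The mutant strain was incubated with compounds, and growth inhibition was determined by comparison with vehicle-treated cells.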

[6] = NCI Yeast Anticancer Drug Screen. Data for the mlh1 rad18 strain (AID 175); details: S. cerevisiae mlh1 rad18 strain growth inhibition; at 50.0 µM; active compounds read high
Method in brief: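 Inhibition values reflect reduced growth of mutant yeast versus vehicle-treated controls following compound exposure; the mutations affect DNA damage repair.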

Measured: growth inhibition

CC(=O)Nc1ccc2c(c1)C(=O)c1ccccc1-2
inactive: [1] 64.1% | [2] 16.1% | [3] 30.2% | [4] 26.3% | [5] -16.8% | [6] 31.4%

COC(=O)C1=C(O)c2cc(-c3ccccc3)c(-c3ccccc3)c(C#N)c2NC(=O)C1
inactive: [1] 32.5% | [2] 23.9% | [3] 12.9% | [4] 11.1% | [5] -4.25% | [6] 30.4%

OCCN1OCCCC1c1ccccc1 (configuration not stated)
inactive: [1] -0.75% | [2] -14.3% | [3] 1.2% | [4] -28.1% | [5] -31.2% | [6] 0.1%

COc1ccc(Nc2nnc(-c3nsc4ccccc34)s2)cc1
inactive: [1] -2.5% | [2] -28.4% | [3] -37.9% | [4] 22.2% | [5] -27.9% | [6] -24.9%

CCc1nc2c(cnn2C)c(=O)n1-c1ccccc1
inactive: [1] -5% | [2] -6.35% | [3] -1.2% | [4] 3.9% | [5] 10.6% | [6] 7.55%

Cc1ccccc1/C=C/C(=O)c1ccccc1
inactive: [1] 45.2% | [2] 24.6% | [3] 40.8% | [4] 1.8% | [5] 11.4% | [6] 20%

CC(=O)Oc1ccc(C(c2ccccc2)c2ccccc2)c2ccccc12
inactive: [1] -9.8% | [2] -13.4% | [3] -1.95% | [4] 2.85% | [5] -52.8% | [6] -18.9%

CS(=O)(=O)OC1COC(c2ccccc2)OC1C1OC(c2ccccc2)OCC1OS(C)(=O)=O (configuration not stated)
inactive: [1] -26.7% | [2] -3.85% | [3] -31.9% | [4] -4% | [5] -0.9% | [6] -7.25%

O=C(SCc1oc2ccccc2c1O)c1ccccc1
inactive: [1] 12.8% | [2] 13.7% | [3] 16.5% | [4] -3.75% | [5] -7.3% | [6] 13.3%

O=c1nc2c(c(-c3ccc(Br)cc3)[nH]1)COC/C2=C\c1ccc(Br)cc1
inactive: [1] 31.1% | [2] 17.2% | [3] 35.8% | [4] 8% | [5] 18.1% | [6] 31.3%

CCNCC(=O)Nc1ccc2c(c1)C(=O)c1ccc(NC(=O)CNCC)cc1C2=O
inactive: [1] 20.9% | [2] 28.5% | [3] 29.2% | [4] -4.55% | [5] 3.85% | [6] 50.8%

CC(=O)OC(C)C(=O)OCCOc1ccccc1 (configuration not stated)
inactive: [1] 8.7% | [2] -12% | [3] 14.3% | [4] -36.6% | [5] -7.3% | [6] -4%

Cc1c(O)c([N+](=O)[O-])cc2c1OCOC2
inactive: [1] 3.8% | [2] 11.6% | [3] -3.15% | [4] -9.4% | [5] -17.5% | [6] 0%

O=S1(=O)CC(N2CCCCC2)C=C(c2ccccc2)O1 (configuration not stated)
inactive: [1] 37.1% | [2] 0.25% | [3] 14.3% | [4] 15.2% | [5] 12.7% | [6] 34.2%

ClC(Cl)=C(Cl)C(Cl)(Cl)Cl
inactive: [1] -23.8% | [2] 20.9% | [3] 0.95% | [4] -16.5% | [5] -5.65% | [6] 5.4%

O=C(CCCl)Nc1cccc(CCC(=O)c2ccccc2NC(=O)CCCl)c1
inactive: [1] -8.1% | [2] -18.1% | [3] -4.2% | [4] -15.9% | [5] -7.1% | [6] -10.4%

COC(=O)C1(OC(=O)Sc2ccccc2)CCN(C)CC1
inactive: [1] -19.8% | [2] -5.95% | [3] -7.15% | [4] 15.4% | [5] -7.55% | [6] -25.1%

Cc1ccc(S(=O)(=O)NN=C2CCCCC2)cc1
inactive: [1] -3.45% | [2] -11.4% | [3] -1.3% | [4] -19.4% | [5] -14.5% | [6] -11.8%

OC1OC2COC(c3ccccc3)OC2C(O)C1O (configuration not stated)
inactive: [1] 4% | [2] -14.5% | [3] 8.15% | [4] -3.35% | [5] -3.3% | [6] -20.9%

O=S1c2ccccc2Sc2ccccc21
inactive: [1] 2.65% | [2] -8.4% | [3] -5.05% | [4] 1.6% | [5] -2% | [6] -2.25%

NC1c2c(Cl)sc(Cl)c2C(=O)C1O (configuration not stated)
inactive: [1] -0.8% | [2] 15.2% | [3] -10.2% | [4] -3.6% | [5] 4% | [6] -40.4%

COc1ccc2c(c1OC)CN1CCc3cc4c(cc3C1=C2)OCO4
inactive: [1] 15.9% | [2] -3.95% | [3] -9.95% | [4] 2.35% | [5] 8.15% | [6] 12.9%

Cc1ccc(-n2cnc3c(N/N=C4\SCC(=O)N4c4ccccc4)ncnc32)cc1
inactive: [1] 41.2% | [2] 17.6% | [3] 40.2% | [4] 15.1% | [5] 49.2% | [6] 35%

CCCCc1c2c(nc3c1CCCC3=O)C(=O)CCC2
inactive: [1] -11.3% | [2] -1.95% | [3] -14.7% | [4] 2% | [5] -2.45% | [6] -9.15%

O=C1CC(c2ccccc2)S(=O)(=O)c2ccccc2N1 (configuration not stated)
inactive: [1] -13.6% | [2] -8.5% | [3] 1.5% | [4] 10.2% | [5] 11.3% | [6] 1.45%

C=C1C(=O)OC2CC(C)C(C(CC(C)=O)OC(C)=O)=CCC12 (configuration not stated)
inactive: [1] 0.6% | [2] 5.1% | [3] 3.6% | [4] 6.8% | [5] 6.1% | [6] -53.7%

CC(C)(C)OC(=O)N1CCCC1C(=O)NC(c1ccccc1)c1ccccc1 (configuration not stated)
inactive: [1] -35.1% | [2] -56.5% | [3] -37.5% | [4] -18.9% | [5] -13.4% | [6] -40.1%

O=CCCn1[nH]c(=O)ccc1=O
inactive: [1] 2.4% | [2] -4.65% | [3] 15.9% | [4] 20.2% | [5] 25.1% | [6] 12.9%

Cc1ccc(CO)c(O)c1
inactive: [1] 8.65% | [2] -7.25% | [3] -5.55% | [4] 6.4% | [5] 3.75% | [6] 2.15%

CC(C)(c1cn(Cc2ccccc2)c2ccccc12)c1cn(Cc2ccccc2)c2ccccc12
inactive: [1] 39% | [2] 4.2% | [3] 17.9% | [4] 21.1% | [5] -4.05% | [6] 10.8%

CC(=O)NC1CON(C(C)=O)C1=O (configuration not stated)
inactive: [1] 2.75% | [2] 0.65% | [3] -9.85% | [4] -54.4% | [5] 2.7% | [6] -6.75%

CNC(=O)c1ccccc1Sc1ccccc1
inactive: [1] -4.25% | [2] -15.8% | [3] -16.3% | [4] -34.8% | [5] 0.2% | [6] 3.15%

CC(C)(CCC(C)(C)c1ccccc1)c1ccccc1
inactive: [1] -2.7% | [2] -35.7% | [3] -9.2% | [4] -9.75% | [5] -17.9% | [6] -8.25%

COc1cc(CNCCO)cc(OC)c1
inactive: [1] 22.2% | [2] 8.8% | [3] -1.35% | [4] -15.1% | [5] 19.6% | [6] 13%

O=c1[nH]c2ccccc2c(O)c1O
inactive: [1] 24.4% | [2] 7.85% | [3] 22.9% | [4] 14.7% | [5] 1% | [6] -5.35%

COc1ccccc1NC(=O)C(C#N)=C(SC)SC
inactive: [1] 2.05% | [2] -14.2% | [3] 0.1% | [4] 18.6% | [5] -22.4% | [6] -13.7%

COc1cc(C2(C)SCCCS2)cc(OC)c1OC
inactive: [1] -10.9% | [2] -8.1% | [3] -4.05% | [4] 0.2% | [5] 25.8% | [6] -15.3%

O=C(Nc1ccccc1)C1(Cl)CCCCC1
inactive: [1] 11.7% | [2] -7.35% | [3] -8.7% | [4] -16.9% | [5] -4.7% | [6] 1.8%

CC(=O)N=C1N(/C=C2\C(=O)Oc3ccccc3C2=O)C(=O)/C(=C/c2ccc3c(c2)OCO3)N1C
inactive: [1] 21.6% | [2] -5.55% | [3] 5.25% | [4] 9.4% | [5] -6.35% | [6] 10.5%

Cc1cc(O)cc2oc(=O)ccc12
inactive: [1] -34.4% | [2] -23.4% | [3] -9.9% | [4] -11.7% | [5] -11.7% | [6] -15.2%

FC(F)(F)c1cccc(N=Cc2ccc(C=Nc3cccc(C(F)(F)F)c3)cc2)c1
inactive: [1] 10.4% | [2] -9.2% | [3] 13.3% | [4] 7.6% | [5] -9% | [6] 1.35%

N=C(N)SC1CC2CC1C1C=CCC21 (configuration not stated)
inactive: [1] 6.65% | [2] -6.6% | [3] 16.4% | [4] -19.1% | [5] 9.05% | [6] 16.2%
